# According to ChEMBL document CHEMBL5606458, “ASAP - ZIKV NS2B-NS3 protease fluorescence single point” (2024):
# The campaign covered roughly 2,700 compounds. About 160 (5.9%) showed an effect of 50% or more. The full list was thinned out, with strong results kept by preference.
# Target: Nonstructural protein 3 (Zika virus) (UniProt A0A024AXB9)
# Sequence (A0A024AXB9 as listed by the source): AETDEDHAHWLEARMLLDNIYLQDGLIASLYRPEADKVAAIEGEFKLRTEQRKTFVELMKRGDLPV
smiles,measurement,setting,value
CCn1ccnc(N2CCC(c3c[nH]c4ccccc34)CC2)c1=O,inhibition,"PRVABC59, Concentration 49.5 uM, Number of replicates 2.0, Standard deviation 0.010362729937070537 %",13.2%
same,inhibition,"PRVABC59, Concentration 99.01 uM, Number of replicates 2.0, Standard deviation 0.987094027815814 %",22.1%
same,inhibition,"PRVABC59, Concentration 198.0 uM, Number of replicates 2.0, Standard deviation 0.3108960594532158 %",8.34%
c1cc(CN2CCC(c3c[nH]c4cccnc34)CC2)c2[nH]ncc2c1,inhibition,"PRVABC59, Concentration 49.5 uM, Number of replicates 2.0, Standard deviation 1.1670691631522456 %",7.96%
same,inhibition,"PRVABC59, Concentration 99.01 uM, Number of replicates 2.0, Standard deviation 0.8238130905871536 %",15.7%
same,inhibition,"PRVABC59, Concentration 198.0 uM, Number of replicates 2.0, Standard deviation 0.8191324301789277 %",25.9%
c1ccc2c(CN3CCC[C@H](c4c[nH]c5ccccc45)C3)c[nH]c2c1,inhibition,"PRVABC59, Concentration 50.0 uM, Number of replicates 2.0, Standard deviation 1.0176784784936235 %",17.6%
same,inhibition,"PRVABC59, Concentration 100.0 uM, Number of replicates 2.0, Standard deviation 1.399627381040445 %",30%
same,inhibition,"PRVABC59, Concentration 200.0 uM, Number of replicates 2.0, Standard deviation 0.26403213565698247 %",45.3%
CCOc1cc(COc2cccnc2F)nc(N2CCNCC2)n1,inhibition,"PRVABC59, Concentration 49.5 uM, Number of replicates 2.0, Standard deviation 1.6064643888068098 %",4.13%
same,inhibition,"PRVABC59, Concentration 99.01 uM, Number of replicates 2.0, Standard deviation 0.9927585642556782 %",12.5%
same,inhibition,"PRVABC59, Concentration 198.0 uM, Number of replicates 2.0, Standard deviation 0.42007662758371656 %",31.7%
O=C(Cn1ccc2cccnc21)N1CC[C@H](c2c[nH]c3ccccc23)C1,inhibition,"PRVABC59, Concentration 49.5 uM, Number of replicates 2.0, Standard deviation 2.6403237167933415 %",8.06%
same,inhibition,"PRVABC59, Concentration 99.01 uM, Number of replicates 2.0, Standard deviation 2.1942883394495833 %",14.3%
same,inhibition,"PRVABC59, Concentration 198.0 uM, Number of replicates 2.0, Standard deviation 1.481657960884592 %",24.1%
N[C@H]1CC[C@H](NC(=O)[C@@H](NC(=O)OCc2ccccc2)c2ccc(OCc3ccccc3)cc2)C1,inhibition,"PRVABC59, Concentration 49.5 uM, Number of replicates 2.0, Standard deviation 1.2628524282528915 %",15.2%
same,inhibition,"PRVABC59, Concentration 49.5 uM, Number of replicates 2.0, Standard deviation 5.748962140815482 %",7.84%
same,inhibition,"PRVABC59, Concentration 99.01 uM, Number of replicates 2.0, Standard deviation 1.1046736199175657 %",52.6%
same,inhibition,"PRVABC59, Concentration 99.01 uM, Number of replicates 2.0, Standard deviation 4.807656617809298 %",46.8%
same,inhibition,"PRVABC59, Concentration 198.0 uM, Number of replicates 2.0, Standard deviation 0.1296531469135765 %",80.8%
same,inhibition,"PRVABC59, Concentration 198.0 uM, Number of replicates 2.0, Standard deviation 1.4858618561424626 %",83.4%
O=C(N[C@@H](C(=O)NC1CCNCC1)c1ccc(OCc2ccccc2)cc1)OCc1ccccc1,inhibition,"PRVABC59, Concentration 49.5 uM, Number of replicates 2.0, Standard deviation 1.3674946237357393 %",8.84%
same,inhibition,"PRVABC59, Concentration 99.01 uM, Number of replicates 2.0, Standard deviation 2.2060968748779715 %",27.2%
same,inhibition,"PRVABC59, Concentration 198.0 uM, Number of replicates 2.0, Standard deviation 0.9505739521685185 %",59.8%
N[C@H]1CC[C@@H](NC(=O)[C@@H](NC(=O)OCc2ccccc2)c2ccc(OCc3ccccc3)cc2)C1,inhibition,"PRVABC59, Concentration 49.5 uM, Number of replicates 2.0, Standard deviation 1.7270227515739174 %",10.7%
same,inhibition,"PRVABC59, Concentration 99.01 uM, Number of replicates 2.0, Standard deviation 1.537724733346876 %",44.6%
same,inhibition,"PRVABC59, Concentration 198.0 uM, Number of replicates 2.0, Standard deviation 0.3345151533587208 %",79.2%
N[C@@H]1CC[C@H](NC(=O)[C@@H](NC(=O)OCc2ccccc2)c2ccc(OCc3ccccc3)cc2)C1,inhibition,"PRVABC59, Concentration 49.5 uM, Number of replicates 2.0, Standard deviation 0.3008027321718269 %",7.24%
same,inhibition,"PRVABC59, Concentration 99.01 uM, Number of replicates 2.0, Standard deviation 0.0103741938798655 %",43%
same,inhibition,"PRVABC59, Concentration 198.0 uM, Number of replicates 2.0, Standard deviation 1.7866649254890776 %",79.8%
CC(C)(C)OC(=O)Cn1ccnc(N2CC[C@@H](CO)C2)c1=O,inhibition,"PRVABC59, Concentration 49.5 uM, Number of replicates 2.0, Standard deviation 1.325865675699347 %",11.6%
same,inhibition,"PRVABC59, Concentration 99.01 uM, Number of replicates 2.0, Standard deviation 1.7656333109073532 %",22.2%
same,inhibition,"PRVABC59, Concentration 198.0 uM, Number of replicates 2.0, Standard deviation 1.622873505631253 %",37.1%
O=C(O)c1cc(Cl)ccc1NS(=O)(=O)c1ccc(Br)cc1,inhibition,"PRVABC59, Concentration 49.5 uM, Number of replicates 2.0, Standard deviation 0.7950601733582335 %",7.77%
same,inhibition,"PRVABC59, Concentration 99.01 uM, Number of replicates 2.0, Standard deviation 0.4216229111618842 %",14.7%
same,inhibition,"PRVABC59, Concentration 198.0 uM, Number of replicates 2.0, Standard deviation 0.3312742292956271 %",24.5%
CCn1ccnc(N2CC[C@H](c3ccc(C#N)cc3)C2)c1=O,inhibition,"PRVABC59, Concentration 49.5 uM, Number of replicates 2.0, Standard deviation 3.318813799365356 %",8.78%
same,inhibition,"PRVABC59, Concentration 99.01 uM, Number of replicates 2.0, Standard deviation 2.601162551030959 %",17.7%
same,inhibition,"PRVABC59, Concentration 198.0 uM, Number of replicates 2.0, Standard deviation 2.251403725502818 %",31.6%
CCn1ccnc(N2CC[C@H](C3CCOCC3)C2)c1=O,inhibition,"PRVABC59, Concentration 50.0 uM, Number of replicates 2.0, Standard deviation 1.8994947363510455 %",7.04%
same,inhibition,"PRVABC59, Concentration 100.0 uM, Number of replicates 2.0, Standard deviation 0.728011618047951 %",14.4%
same,inhibition,"PRVABC59, Concentration 200.0 uM, Number of replicates 2.0, Standard deviation 0.3716947428915149 %",27.3%
N[C@H]1C[C@H](CNC(=O)[C@@H](NC(=O)OCc2ccccc2)c2ccc(OCc3ccccc3)cc2)C1,inhibition,"PRVABC59, Concentration 49.5 uM, Number of replicates 2.0, Standard deviation 3.7963377615811797 %",3.96%
same,inhibition,"PRVABC59, Concentration 99.01 uM, Number of replicates 2.0, Standard deviation 2.5827561793492815 %",42.9%
same,inhibition,"PRVABC59, Concentration 198.0 uM, Number of replicates 2.0, Standard deviation 1.1643103990361166 %",82.5%
O=Cc1ccc(N2CCC(C(=O)N3C[C@@H]4C[C@H](C3)c3cccc(=O)n3C4)CC2)cc1,inhibition,"PRVABC59, Concentration 50.0 uM, Number of replicates 1.0",21.2%
CC(C)Oc1cc(COc2cccnc2F)nc(N2CCNCC2)n1,inhibition,"PRVABC59, Concentration 49.5 uM, Number of replicates 2.0, Standard deviation 2.4105168451759336 %",4.13%
same,inhibition,"PRVABC59, Concentration 99.01 uM, Number of replicates 2.0, Standard deviation 2.7698794201931607 %",16.6%
same,inhibition,"PRVABC59, Concentration 198.0 uM, Number of replicates 2.0, Standard deviation 3.834837221821941 %",38.4%
COc1cc(COc2cncc3ccccc23)nc(N2CCNCC2)n1,inhibition,"PRVABC59, Concentration 49.5 uM, Number of replicates 2.0, Standard deviation 3.6633197788698872 %",18.2%
same,inhibition,"PRVABC59, Concentration 99.01 uM, Number of replicates 2.0, Standard deviation 8.620902514901289 %",33.6%
same,inhibition,"PRVABC59, Concentration 198.0 uM, Number of replicates 2.0, Standard deviation 2.631600667850739 %",48.9%
COc1cc(C(=O)Nc2cnc3ccccc3c2)nc(N2CCNCC2)n1,inhibition,"PRVABC59, Concentration 49.5 uM, Number of replicates 2.0, Standard deviation 31.670721297793175 %",46.6%
same,inhibition,"PRVABC59, Concentration 99.01 uM, Number of replicates 2.0, Standard deviation 1.978331259427643 %",52.6%
same,inhibition,"PRVABC59, Concentration 198.0 uM, Number of replicates 2.0, Standard deviation 3.25586764970173 %",44.4%
COC(=O)c1cncc(OCc2cc(OC)nc(N3CCNCC3)n2)c1,inhibition,"PRVABC59, Concentration 49.5 uM, Number of replicates 2.0, Standard deviation 0.44537620063304795 %",8.58%
same,inhibition,"PRVABC59, Concentration 99.01 uM, Number of replicates 2.0, Standard deviation 1.920430256118165 %",19.8%
same,inhibition,"PRVABC59, Concentration 198.0 uM, Number of replicates 2.0, Standard deviation 1.464841031153957 %",42.9%
CCCCCC(=O)N[C@H](C(=O)NCc1cccc(CN)c1)C1CCCCC1,inhibition,"PRVABC59, Concentration 49.5 uM, Number of replicates 2.0, Standard deviation 0.08302069360936502 %",-2.7%
same,inhibition,"PRVABC59, Concentration 99.01 uM, Number of replicates 2.0, Standard deviation 0.655862366837183 %",-1.9%
same,inhibition,"PRVABC59, Concentration 198.0 uM, Number of replicates 2.0, Standard deviation 0.31962821211509684 %",41.3%
